The list is not random: actives were taken first. Their share in the collection is about 2.6%.
TCR activator: activates T cell receptor signaling; Potency, µM (highest dose often 9.22 µM), without a hit: at the top dose activation of IL-2 secretion, most hits filed as activators; 330,000 tested, under 10 active; primary human leukocytes, anti-CD3, IL-2 HTRF, 48 h; AID 504894; further: % of control where 0% means no effect
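1) Mix primary human leukocytes, a-CD3 beads and compound. 2) Incubate 48 hr. 3) Add HTRF IL-2 reagents (a-IL-2-K, a-IL-2-d2).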
Nrf2 block: inhibitors of Nrf2 signaling. A549 ARE-Fluc reporter, luciferase luminescence, 18-24 h. Potency, µM (titrated, usually from 46 µM), inactives show at the highest dose activity change, negative = inhibition, actives largely listed as inhibitors. hit rate 2.1% among 360,000; further: potency means the concentration at half of the fitted maximal effect; on the % scale 0 is the no-effect control and ±100 the full control effect; nearly all actives have a fitted effect of over 60% in size
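In this cell-based qHTS, ARE-driven firefly luciferase in A549 cells reports Nrf2 activity; the luminescent signal after BugLite lysis is the measured value, with a prior CellTiter-Fluor read for cell health.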
A549 viability: counter-screen for Nrf2 inhibitors: cytotoxicity in A549 cells | A549 ARE-Fluc cells, CellTiter-Fluor viability, 18-24 h | Potency, µM (titrated, usually from 46 µM), without a hit: top-dose activity change, negative = cytotoxicity, most hits filed as inhibitors | hit rate 0.16% among 390,000 | AID 504648; further: potency means the concentration at half of the fitted maximal effect; on the % scale 0 is the no-effect control and ±100 the full control effect
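A549 ARE-Fluc cells in 5% FBS OPTI-MEM, 5000 cells/well, rested 2 h then exposed to compounds in concentration-response for 18-24 h at 37 °C. Viability by CellTiter-Fluor fluorescence (Ex 405/Em 525) after 30 min; luciferase luminescence (BugLite, 15 min, RT) read afterwards.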
Nrf2 activator: activates Nrf2 signaling; AREc32 ARE-luciferase reporter (MCF7-derived line), luminescence, 24 h; Potency, µM (top dose mostly 46.1 µM), without a hit: at the top dose activation, most hits filed as activators; hit rate 0.31% among 410,000; AID 624171; further: potency means the concentration at half of the fitted maximal effect; % of control where 0% means no effect; nearly all actives have a fitted effect of over 65% in size
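Each well held 1000 AREc32 cells, which were incubated with compound for 24 hr at 37 deg C after overnight attachment, and ARE reporter activity was quantified by firefly luciferase luminescence.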
A-T KAP1 phos: potential ataxia-telangiectasia treatment. F2112 A-T fibroblasts, KAP-1 phosphorylation AlphaLISA; neocarzinostatin DNA damage 30 min before lysis. Potency, µM (series often up to 57.5 µM), without a hit: at the highest dose activation, most hits filed as activators. hit rate 0.19% among 320,000; further: potency means the concentration at half of the fitted maximal effect; % of control where 0% means no effect; nearly all actives have a fitted effect of over 45% in size
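hTERT-immortalized A-T patient fibroblasts (F2112), 500 cells/well in OPTI-MEM, 1% FBS, got compounds for 60 min, then NCS for 30 min at 37C. Lysates were then assayed for phospho-KAP-1 by AlphaLISA (anti-pKAP1 donor, anti-KAP1 acceptor beads), 6 hr at 25C.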
CCT chaperon mod: cytosolic chaperonin activity modulation; purified chaperonin ATPase assay, HTRF ADP detection, 30 min; activity change, % (no concentration beside the values), hits read low; hit rate 0.3% among 360,000; in the data active means activity change below about -30%; further: on the % scale 0 is the no-effect control and ±100 the full control effect
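Nucleotide hydrolysis assay: TRiC at 20–40 nM final (set by batch activity) with 10 uM ATP, 30 min at 37 °C, in presence of 76 uM compound. Detection by competitive ADP HTRF, 30 min ambient.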
The depositor's hits bear a star; ? = inconclusive; nt = no result shown; ! = not confirmed by another sample; [ ] = remark or other dose. Unless noted, the call rests on the fitted dose curve; in most records, active means well fitted curve in the direction sought with a large enough effect; inconclusive means small, poorly fitted or top-dose-only effect, or another doubt; inactive means no such curve, though single readings can be large; an effect the other way counts as inactive or inconclusive.

SMILES	TCR activator	Nrf2 block	A549 viability	Nrf2 activator	A-T KAP1 phos	CCT chaperon mod
COCCN1C(=O)/C(=C/c2ccc(OCc3ccc(C(=O)O)cc3)c(OC)c2)SC1=Nc1ccccc1	-4%[46.1 µM]	?	21µM*	0%	-2%	0
Clc1nc2sccn2c1/C=N/n1cnc2ccccc21	-5%	?	3%	3.2µM*	-6%	-5
CCc1ccc(-n2c(=O)c3c4c(sc3n(Cc3ccccc3C#N)c2=O)CCC4)cc1	nt	12%	-3%	0%	nt	nt
CN(C)S(=O)(=O)N1CCC(Oc2ccc(C(=O)NC3Cc4ccccc4C3)cc2)CC1	2%	?	-9%	9%	2%	0
CC1CN(C(=O)c2cc(S(=O)(=O)N3CCN(c4ccccc4)CC3)ccc2Cl)CC(C)O1 (stereo not given)	-18%	?	-9%	0%	-3%	-7
COc1ccccc1N1CCN(C(=O)C2CCN(S(=O)(=O)c3ccc4c(c3)CC(C)N4C(=O)C3CC3)CC2)CC1 (stereo not given)	0%	26µM*	-5%	0%	-3%	0
Cc1ccc(C(=O)NCc2ccco2)cc1S(=O)(=O)N1CCCCC1	-7%	-8%	5%	5%	-6%	1
N#Cc1ccc(-c2csc(NNC(=O)c3ccc(Br)cc3)n2)cc1	-3%	nt	?	-1%	-7%	-4
COC(=O)c1c(-c2ccc(C)cc2)csc1NC(=O)Cc1ccc(OC)c(OC)c1	4%	18µM*	-2%	0%	5%	0
Cn1cc(S(=O)(=O)c2ccc(Cl)cc2)c(=O)c2cc(F)c(N3CCCCCC3)cc21	nt	16µM*	-23%	0%	nt	nt
COc1ccc(-c2noc(-c3ccc(N4CCC(C)CC4)c([N+](=O)[O-])c3)n2)cc1OC	nt	21µM*	-17%	0%	nt	nt
COc1ccccc1C#CC1=CC(=O)CC(C)(C)C1	nt	nt	nt	14µM*	nt	-2
CCOC(CCNC(=O)c1cn(CCOC)c(=O)c2c1c1ccccc1n2C)OCC	1%	-14%	-12%	0%	33%	-1
COc1ccc(-c2ncncc2-c2csc(C)n2)c(O)c1OC	-3%	0%	-8%	1%	-1%	0
O=S(=O)(c1cccc(F)c1)N1CCC(Oc2ccc(-n3cnnn3)cc2)CC1	nt	?	?	-1%	nt	nt
Cc1ccc2onc(CNC(=O)N(C)Cc3ccccc3)c2c1	nt	?	-1%	5%	nt	nt
C=Cc1ccc(Cn2c(C)c(CNCCc3ccccc3C)c(C(=O)O)c2C)cc1	nt	3%	-10%	0%	nt	nt
COc1ccc(N2C(=O)c3ccccc3NC2c2ccc(OC)c(COc3ccc(NC(C)=O)cc3)c2)cc1 (stereo not given)	nt	?	2%	nt	nt	nt
CC(=O)N1CCSc2ccc(S(=O)(=O)Nc3cccc(C)c3)cc21	-3%	?	-3%	0%	4%	-1
COc1ccc(OCC(O)CN2CCCCCC2)cc1 (stereo not given)	7%[46.1 µM]	3%	0%	0%	-3%	-1
COCCN(Cc1cc2cc3c(cc2nc1Cl)OCO3)C(=O)Nc1ccc(OC)cc1	-1%[46.1 µM]	7.3µM*	-7%	3%	-1%	0
Cc1nc2ccccc2c2oc(C(=O)Nc3ccc4c(c3)OCCO4)cc12	-3%	23µM*	-29%	1%	0%	0
CCC(C)Sc1cccc(-c2nc3ccc(C)cn3c2NCc2ccccc2)c1 (stereo not given)	-2%	?	?	-2%	22µM*	0
Cn1c(=O)n(C)c2cc([N+](=O)[O-])c(N3CCN(C(=O)c4ccc(F)cc4)CC3)cc21	0%	18µM*	-22%	4%	-2%	-3
O=C(Nc1cccc(Cl)c1)Nc1ccccc1OCc1cc(=O)n2ccccc2n1	nt	nt	-7%	1%	nt	nt
SMILES	TCR activator	Nrf2 block	A549 viability	Nrf2 activator	A-T KAP1 phos	CCT chaperon mod
O=C(CSc1nnc(Cn2nnc3ccccc32)o1)N(Cc1ccc(F)cc1)c1ccccc1	-1%	5.8µM*	?	5%	2%	-1
COc1cccc(S(=O)(=O)N2CCN(S(=O)(=O)c3ccc4c(c3)OCCO4)CC2)c1	nt	-13%	-1%	nt	nt	nt
CCCCOc1ccc(S(=O)(=O)NC(=O)C2(C)CCN2C(=O)c2cccc(F)c2)cc1 (stereo not given)	nt	nt	nt	0%[9.22 µM]	nt	-3
CCCc1cc(=O)oc2c3c(cc(OCC(=O)NCc4ccncc4)c12)OC(C)(C)CC3	-1%	12µM*	?	1%	9%	-1
O=C(C1=C[C@H](c2csc3ccccc23)C[C@H](OCc2ccc(CO)cc2)O1)N1CCCCCCC1	-7%	23µM*	-19%	1%	nt	-1
COc1ccc(CNCc2ccc(C)cc2)c(OC)c1	3%	1%	12%	0%	5%	-2
COc1cc(N=c2ssnc2Cl)c(OC)cc1Cl	3%	23µM*!	?	8%	1%	-1
COc1cc(-c2ccc3ncnc(NCCc4cnc[nH]4)c3c2)cc(OC)c1OC	nt	?	9%	nt	nt	nt
O=C(Nc1ccc(S(=O)(=O)NC2CCCCC2)cc1)c1ccc(Br)o1	5%	15µM*	-13%	0%	-1%	-4
CCOc1ccccc1NC(=O)C1COc2ccccc2O1 (stereo not given)	nt	15%	13%	6.3µM*	7%	1
CCCN1C(=O)/C(=C/c2c(N3CCNC(=O)C3CC(=O)OCC)nc3c(C)cccn3c2=O)SC1=S (stereo not given)	-6%	21µM*	?	-1%	-11%	-6
COc1ccc(OCCN2CCN(C(=O)c3ccc(OC)c(OC)c3)CC2)cc1	-2%	23µM*	-19%	0%	6%	-2
COC(=O)c1sc(S(=O)(=O)N2CCC(C(N)=O)CC2)c(C(=O)OC)c1C	-2%	11%	-5%	-1%	-2%	-33*
O=C(C[C@H]1C(=O)N(C2CCCCC2)C[C@@H]1c1ccccc1)Nc1ccc(Br)cc1	nt	nt	nt	3%	nt	-53*
CN(C(=O)COC(=O)Cc1ccc(Cl)cc1)C1CCCCC1	-1%[46.1 µM]	-4%	0%	0%	5%	-4
CCCC(O)(c1ccc(Cl)cc1)C(CN1CCOCC1)c1ccc(Cl)cc1 (stereo not given)	9%	18µM*	-11%	3%	-11%	0
Cc1ccccc1-c1nnc(-c2cccs2)o1	1%	99%	3%	11µM*	-2%	2
